Screens as filed in PubChem BioAssay.
T cruzi growth-1 – inhibitors of T. cruzi proliferation. T. cruzi beta-gal in NIH3T3, GalScreen luminescence, 90 h. inhibition, % at 8.34 µM. hit rate 5.9% among 77,000. AID 624255;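 active = mean inhibition above about 93%, with at least 55% of replicates each passing it, limit read from the data, passing the limit was not always enough; inconclusive = only one of those two conditions holds; inactive = neither condition holds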
C diff growth – blocks growth of Clostridium difficile; Clostridium difficile clinical isolate growth, OD600, 24 h; stronger effect = lower value; growth activity, negative = inhibition, % at 16 µg/mL (by protocol); hit rate 0.25% among 86,000; AID 1259249;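 active = mean growth activity at or below -80% and every replicate also at or below -80%; inconclusive = mean at or below -80% but some replicate above -80%; inactive = mean growth activity above -80%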
Pf Dd2 growth – P. falciparum Dd2 growth inhibition | SYBR Green, 72 h; stronger effect = lower value | activity change, % at 10 µM | hit rate 2.3% among 94,000 | AID 1159554; in the data active = activity change below about -80%; inconclusive = no clear call, values can overlap the other calls
T cruzi growth-2 – blocks T. cruzi growth in NIH3T3 host cells. shares compounds with T cruzi growth-1. T. cruzi beta-gal in NIH3T3, GalScreen luminescence, 90 h. inhibition, % at 8.35 µM. hit rate 72% among 5,600;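 active = mean replicate inhibition above about 95% and at least 55% of replicates individually reaching it, limit read from the data; inconclusive = only one of the two criteria is met; inactive = neither criterion is met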
T cruzi growth-3 – blocks T. cruzi growth in NIH3T3 host cells. shares compounds with T cruzi growth-1. T. cruzi beta-gal in NIH3T3, GalScreen luminescence, 90 h. inhibition, % at 2.09 µM. hit rate 21% among 5,600. AID 651740;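 active = mean inhibition above about 95%, with at least 55% of replicates also reaching it, limit read from the data; inconclusive = meets just one of the two conditions; inactive = meets neither condition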
NIH3T3 tox – cytotoxicity in mouse NIH/3T3 fibroblasts; NIH/3T3 viability, CellTiter-Glo ATP luminescence, 90 h; AID 651742; cytotoxicity (signal decrease), % at 8.35 µM; hit rate 14% among 5,600; shares compounds with T cruzi growth-1;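 active = mean signal decrease across replicates above about 35% based on untreated-well scatter, with enough replicates individually passing, limit read from the data; inconclusive = no rule stated though some were filed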
NIH3T3 tox 2 – NIH/3T3 (mouse) viability loss; shares compounds with T cruzi growth-1; NIH/3T3 viability, CellTiter-Glo ATP luminescence, 90 h; inhibition, % at 24.9 µM; hit rate 56% among 5,600; AID 651744;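 active = mean loss of cell viability signal at or above a set limit, and enough replicates individually reaching it; inconclusive = meets only the mean limit or only the replicate share; inactive = meets neither condition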
Each line names hits and unclear results; the compound was inactive in the other large screens (follow-up assays come after a bar, where shown). Compounds with a hit are over-represented: about 6.7% of the library has one in this group of screens.

CCCN1C[C@H](C)[C@@H](OC)CN(C)C(=O)c2cc(NC(=O)c3ccccc3)ccc2OC[C@@H]1C	none
COc1ccc2c3c([nH]c2c1)[C@H](CO)N(C)CC31CCN(S(=O)(=O)c2ccc(C)cc2)CC1	none (no result: T cruzi growth-1)
C[C@H]1CCCCO[C@@H](CN(C)C(=O)Nc2ccc(C(F)(F)F)cc2)[C@@H](C)CN([C@@H](C)CO)C(=O)c2cc(NS(=O)(=O)c3ccccc3)ccc2O1	T cruzi growth-1 inconclusive | T cruzi growth-2 inconclusive | T cruzi growth-3 107 | NIH3T3 tox inactive | NIH3T3 tox 2 inactive
OC[C@H]1[C@@H](c2ccc(C#CC3(O)CCCC3)cc2)[C@H]2CN(Cc3cccnc3)CCCCN21	T cruzi growth-1 103.3 | T cruzi growth-2 inactive | T cruzi growth-3 inactive | NIH3T3 tox inactive | NIH3T3 tox 2 inactive
COc1ccc(S(=O)(=O)N(C)C[C@@H]2Oc3c(NC(=O)c4nc5ccccc5s4)cccc3C(=O)N([C@H](C)CO)C[C@@H]2C)cc1	T cruzi growth-1 112 | T cruzi growth-2 99 | T cruzi growth-3 111 | NIH3T3 tox 38 | NIH3T3 tox 2 51
CCCN(C)C[C@H]1OCCCC[C@H](C)Oc2ccc(NS(=O)(=O)c3cccs3)cc2C(=O)N([C@H](C)CO)C[C@H]1C	Pf Dd2 growth inconclusive
C[C@H]1CN([C@@H](C)CO)C(=O)c2cc(NC(=O)Cc3ccccc3)ccc2O[C@H]1CN(C)Cc1ccc(C(=O)Nc2ccccc2N)cc1	T cruzi growth-1 inconclusive | T cruzi growth-2 inactive | T cruzi growth-3 inactive | NIH3T3 tox inactive | NIH3T3 tox 2 inconclusive
CCCNC(=O)C[C@@H]1C[C@H]2c3cc(NC(=O)Nc4ccc(OC)cc4)ccc3O[C@H]2[C@H](CO)O1	none
Cn1cnc(S(=O)(=O)N2CCCCN3[C@H](CO)[C@@H](c4ccc(-c5ccccc5)cc4)[C@@H]3C2)c1	T cruzi growth-1 100 | T cruzi growth-2 inactive | T cruzi growth-3 inactive | NIH3T3 tox inactive | NIH3T3 tox 2 28
COc1ccccc1-c1ccc2c(c1)O[C@@H](CN(C)S(=O)(=O)c1ccccc1)[C@H](C)CN([C@@H](C)CO)S2(=O)=O	T cruzi growth-1 98, Pf Dd2 growth inconclusive | T cruzi growth-2 104 | T cruzi growth-3 inactive | NIH3T3 tox 47 | NIH3T3 tox 2 38
COc1ccc(NC(=O)Nc2ccc3c(c2)C(=O)N([C@H](C)CO)C[C@H](C)[C@@H](CN(C)S(=O)(=O)c2ccc(Cl)cc2)OCCCC[C@@H](C)O3)cc1	none
CC(C)CC#Cc1ccc2c(c1)O[C@@H](CN(C)Cc1ccccc1F)[C@@H](C)CN([C@H](C)CO)S2(=O)=O	T cruzi growth-1 inconclusive (no result: C diff growth) | T cruzi growth-2 97 | T cruzi growth-3 108 | NIH3T3 tox inactive | NIH3T3 tox 2 105
O=C(Nc1ccc(F)cc1)N1CCCCN2[C@H](C1)[C@@H](c1ccc(-c3cccc(F)c3)cc1)[C@@H]2CO	none
O=C(c1ccc(F)cc1)N1CCCCN2[C@H](CO)[C@H](c3ccc(-c4ccccc4)cc3)[C@@H]2C1	none
CN(C)C(=O)c1cccc(-c2ccc([C@H]3[C@@H](CO)N4CCCCN(C(=O)C5CCC5)C[C@@H]34)cc2)c1	T cruzi growth-1 105 | T cruzi growth-2 inactive | T cruzi growth-3 inactive | NIH3T3 tox inactive | NIH3T3 tox 2 inactive
CC(C)NC(=O)N(C)C[C@@H]1Oc2ncc(C#CC3CC3)cc2C(=O)N([C@@H](C)CO)C[C@@H]1C	none (no result: T cruzi growth-1)
C[C@@H]1CN([C@@H](C)CO)C(=O)CCCn2nncc2CO[C@@H]1CN(C)C(=O)c1ccc2ccn(C)c2c1	none
Cc1ccc(S(=O)(=O)N2CC[C@@H]3[C@@H](CO)N(C)c4ccc(-c5ccc(C#N)cc5)cc4[C@@H]32)cc1	none
C[C@@H]1CN([C@@H](C)CO)C(=O)c2cc(C#CCN(C)C)cnc2O[C@H]1CN(C)C(=O)c1ccc(F)cc1	none
O=C(Nc1cccc(F)c1)N[C@@H]1CC[C@@H](CCNS(=O)(=O)c2cccc(Cl)c2)O[C@@H]1CO	T cruzi growth-1 121 (no result: C diff growth) | T cruzi growth-2 inactive | T cruzi growth-3 inactive | NIH3T3 tox inactive | NIH3T3 tox 2 inactive
C[C@H]1CN([C@@H](C)CO)C(=O)c2cc(NS(=O)(=O)c3ccc(Cl)cc3)ccc2O[C@@H]1CN(C)Cc1ccc(C(F)(F)F)cc1	T cruzi growth-1 inconclusive | T cruzi growth-2 111 | T cruzi growth-3 inactive | NIH3T3 tox inactive | NIH3T3 tox 2 103
C[C@H]1CN([C@@H](C)CO)C(=O)c2cccc(NS(=O)(=O)c3cccs3)c2O[C@H]1CN(C)CC1CCCCC1	none
C[C@H]1CN([C@@H](C)CO)S(=O)(=O)c2ccc(C3=CCCCC3)cc2O[C@H]1CN(C)Cc1ccccc1F	none (no result: T cruzi growth-1)
C[C@H](CO)N1C[C@H](C)[C@@H](CN(C)C(=O)NC2CCCCC2)OCCCC[C@H](C)Oc2ccc(NS(C)(=O)=O)cc2C1=O	none (no result: C diff growth)
CO[C@@H](CN(C)S(=O)(=O)c1cn(C)cn1)[C@H](C)CN(C(=O)Nc1ccc(F)cc1)[C@H](C)CO	none (no result: C diff growth)
N#C[C@@H]1[C@@H](c2ccc(-c3ccccc3)cc2)[C@H](CO)N1C(=O)Cc1ccccc1	none
COc1ccccc1NC(=O)Nc1ccc2c(c1)C(=O)N(C)C[C@@H](OC)[C@H](C)CN(Cc1ccccc1Cl)[C@H](C)CO2	T cruzi growth-1 109 | T cruzi growth-2 108 | T cruzi growth-3 113 | NIH3T3 tox inactive | NIH3T3 tox 2 inactive
Cc1ccc(S(=O)(=O)N2CC[C@@H]3[C@H]2c2cc(-c4ccc(C#N)cc4)ccc2N[C@@H]3CO)cc1	none
O=C(C[C@@H]1CC[C@H]2[C@@H](COC[C@H](O)CN2C(=O)c2ccccn2)O1)NC1CCC1	none (no result: T cruzi growth-1)
C[C@@H]1CN([C@@H](C)CO)C(=O)c2cccc(NS(=O)(=O)c3ccc(F)cc3)c2O[C@@H]1CN(C)C(=O)Nc1cccc2ccccc12	none
C[C@@H]1CN([C@@H](C)CO)C(=O)c2cc(NS(=O)(=O)c3ccc(Cl)cc3)ccc2O[C@@H](C)CCCCO[C@H]1CN(C)Cc1ccc(C(F)(F)F)cc1	T cruzi growth-1 inconclusive | T cruzi growth-2 inactive | T cruzi growth-3 113.0 | NIH3T3 tox 104.1 | NIH3T3 tox 2 106.3
CN(C)C(=O)C[C@@H]1CC[C@H]2[C@H](COc3ccc(NC(=O)c4cnccn4)cc3C(=O)N2C)O1	none
COc1ccccc1-c1cnc2c(c1)C(=O)N([C@@H](C)CO)C[C@@H](C)[C@@H](CN(C)C(C)=O)O2	none
O=C(Cc1ccccn1)N[C@H]1CC[C@H](CCn2cc(-c3ccc(F)cc3)nn2)O[C@@H]1CO	none (no result: T cruzi growth-1)
